# Assay results taken from the OligoGym collection.
# Molecular target: C9orf172
# Assay: pooled miR-30 sensor sort-seq; sequence = guide strand
# Conditions: shRNA
# Also: reference of the scale not given here.
row,Sequence,sensor-assay potency score (higher = more potent)
1,TAGGTGTAGCAGCTGTGGCAGG,-0.976
2,ATGATCATGCACATGAAGGGGC,0.238
3,TTGTCAGTGATGGTGATCTCGG,-1.12
4,TAGTAGGTGTAGCAGCTGTGGC,-1.29
5,TAGTAGGCGTCGAAGGTTGGGC,-0.683
6,TCATCAGGTCGTCCTCGTCGGC,-1.75
7,TCTCGGACAGGGACAGTGCGGC,-0.804
8,TTGATGTCCTGGTACACGGTCG,-0.476
9,TATGAGTCGCTGGGCGTCGGGG,-1.22
10,TTGGCCTCGACGAACTCGCAAA,-1.39
11,TACCTTCCGAAGTCCTCCGTGT,-0.162
12,TTGAACATGGTCTCGGTGCGCC,-0.301

# Molecular target: C9orf30
# Assay: as above
# Conditions: shRNA
row,Sequence,sensor-assay potency score (higher = more potent)
1,TATACTTTTCTACTAAAGCCAG,-0.895
2,ATCACTTTTCTTACATTCCAGC,-1.2
3,TTTTCTTACATTCCAGCACATA,-1.58
4,TTGTTGATGGTGTTCTTCCTCA,-0.2
5,TTATCCTGTGTTCCTCCTCTGC,-1.19
6,TTAAATGAGGAAACAGGCCATT,-1.27
7,TATTCTGACAGCTGAACACGAG,-0.517
8,TTCAGAAGACTATAACAGCTTC,-0.358
9,TTATTGAGAACTTCCATTTTTA,-0.9
10,TTTATTGAGAACTTCCATTTTT,-0.999
11,TTACAGGTTACTGACCGCCAAG,-1.66
12,AGAACTTCCATTTTTATCCTGT,-0.0866
